Laboratory results as given in PubChem BioAssay (NCATS).
Results filed as inconclusive are left out. Active and inactive are the calls of the source. Unless noted, calls come from the whole dose curve; as a rule, active = well fitted cell-killing curve with a large enough effect; inconclusive = small, poorly fitted or top-dose-only effect; inactive = flat fitted curve, though single readings scatter.

What was measured:
[1] = Cell Viability - LYMP2-025 (AID 976); note: series mostly up to about 92 µM
Procedure, shortened: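 Acute cytotoxicity is scored as a concentration-dependent fall in intracellular ATP, measured by luciferase luminescence, in human lymphoblastoid LYMP2-025 cells exposed to compound for 24 hours at 37 C. AC50 values come from standard Hill fits.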

[2] = Cell Viability - LYMP2-006 (AID 978); note: series mostly up to about 92 µM; nearly all actives have a fitted effect of over 60% in size
Procedure, shortened: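 In this cytotoxicity screen, the human lymphoblastoid line grew in complete medium with test compounds for 24 hr at 37 C. Cellular ATP served as the viability signal.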

[3] = Cell Viability - LYMP2-007 (AID 979);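 note: cells exposed to compound for 24 h before reading; nearly all actives have a fitted effect of over 60% in size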
Procedure, shortened: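 Cells are seeded at 2500 per well and rested 5 hr. Compounds are then added over a concentration series for 24 hr at 37 C. CellTiter-Glo is added for 30 min at room temperature before luminescence reading.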

[4] = Cell Viability - LYMP2-008 (AID 980); note: nearly all actives have a fitted effect of over 60% in size
Procedure, shortened: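 Cells seeded at 2500/well and rested 5 hr at 37 C; compounds added over a concentration range and incubated 24 hr at 37 C; CellTiter-Glo added, 30 min at room temperature; luminescence read and AC50 fitted with Hill model.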

[5] = Cell Viability - LYMP2-010 (AID 981); note: nearly all actives have a fitted effect of over 55% in size
Procedure, shortened: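 Steps: seed 2500 LYMP2-010 cells per well; incubate 5 hr at 37 C; add compound; incubate 24 hr at 37 C; add CellTiter-Glo, wait 30 min at room temperature; read luminescence. Concentration-response fitted to Hill equation for AC50.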

[6] = Cell Viability - LYMP2-012 (AID 982);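 note: cellular ATP by luciferase luminescence where a drop means cytotoxicity; cells exposed to compound for one day before reading; nearly all actives have a fitted effect of over 55% in size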
[7] = Cell Viability - LYMP2-014 (AID 983); note: series mostly up to about 92 µM; nearly all actives have a fitted effect of over 50% in size
Procedure, shortened: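 Cells are plated at 2500/well and left 5 hr at 37 C. Compounds are added across a concentration range and incubated 24 hr at 37 C in complete medium. CellTiter-Glo is added, and luminescence is read after 30 min at room temperature.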

[8] = Cell Viability - LYMP2-016 (AID 984); note: nearly all actives have a fitted effect of over 55% in size
Procedure, shortened: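 Concentration-dependent ATP depletion measured in LYMP2-016 lymphoblastoid cells, 24 h, 37 C; luciferase-based luminescent detection; Hill-equation AC50.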

[9] = Cell Viability - LYMP2-018 (AID 985);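 note: compound exposure lasted 24 hr at 37 °C; nearly all actives have a fitted effect of over 50% in size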
Procedure, shortened: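 Seed 2500 lymphoblastoid cells per well, incubate 5 hr at 37 C, add compound and incubate 24 hr at 37 C, add CellTiter-Glo, wait 30 min at room temperature, then read luminescence.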

[10] = Cell Viability - LYMP2-020 (AID 986); note: series mostly up to about 92 µM; nearly all actives have a fitted effect of over 55% in size
Procedure, shortened: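 Seed 2500 cells per well and incubate 5 hr at 37 C. Add compounds at a concentration series and incubate 24 hr at 37 C. Add CellTiter-Glo, wait 30 min at RT, read luminescence, and fit a Hill curve for AC50.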

[11] = Cell Viability - LYMP2-022 (AID 987); note: nearly all actives have a fitted effect of over 55% in size
Procedure, shortened: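 Cells were seeded at 2500 per well, rested 5 hr at 37 C, and treated with titrated compounds for 24 hr at 37 C. Cellular ATP was then quantified by luciferase luminescence, and AC50 values were derived from Hill-modelled concentration-response curves.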

[12] = Cell Viability - LYMP2-024 (AID 988); note: nearly all actives have a fitted effect of over 60% in size
Procedure, shortened: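 qHTS cytotoxicity, human lymphoblastoid line, complete medium; 24 h cpd treatment, 37 C; CellTiter-Glo ATP luminescence readout; tetraoctylammonium bromide positive control; AC50 via Hill fit.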

[13] = Cell Viability - LYMP2-026 (AID 989); note: nearly all actives have a fitted effect of over 50% in size
Procedure, shortened: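 Cells are seeded at 2500 per well and held 5 hr at 37 C. Compounds are added in concentration series for 24 hr, then CellTiter-Glo reagent is applied and luminescence read.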

[14] = Cell Viability - LYMP1-002 - Assay at 40 hr (AID 994); note: nearly all actives have a fitted effect of over 60% in size
Procedure, shortened: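 Cells are plated at 2500 per well and rested 5 hr at 37 C. Compounds are added and incubated 40 hr at 37 C. CellTiter-Glo reagent is added for 30 min at room temperature before luminescence is read.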

[15] = qHTS Assay for Identification of Small Molecule Inducers of Hypoxia Response (AID 2120; active = well fitted curve in the direction sought with a large enough effect in the signal ratio, with a control signal flat, not every such curve was filed as active; the % refers to the signal ratio)
Procedure, shortened: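 Cell-based qHTS for reporter induction: hypoxia response element controlled beta-lactamase in ME-180 cells. Compounds incubated 17 h at 37 degrees C; activity from blue/green (460/530 nm) ratio, inducers ranked by AC50.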

[16] = molecular target: Estrogen receptor (Homo sapiens) (UniProt P03372); assay: qHTS assay for small molecule antagonists of estrogen receptor alpha signaling (AID 588513; active = well fitted curve in the direction sought with a large enough effect in the signal ratio, with a control signal flat, not every such curve was filed as active; the % refers to the signal ratio)
Procedure, shortened: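 Antagonist-mode qHTS in ER-alpha-UAS-bla HEK 293 cells: compound titration, 0.5nM estradiol for 18 h, CCF4 fluorescence, Hill-derived IC50.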

[17] = molecular target: Estrogen receptor (Homo sapiens) (UniProt P03372); assay: qHTS assay for small molecule agonists of estrogen receptor alpha signaling (AID 588514; calls by dose curve; note: nearly all actives have a fitted effect of over 70% in size)
Procedure, shortened: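 Efficacy is expressed against 20 nM 17-beta-estradiol (100%) and DMSO basal (0%); EC50 from Hill equation. Assay: beta-lactamase reporter in ER-alpha-UAS-bla HEK 293 cells, 18 h compound incubation, CCF4 detection.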

[18] = Cell Viability - LYMP2-002 (AID 977);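 note: series mostly up to about 92 µM; compound exposure lasted 24 h at 37 °C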
Procedure, shortened: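 In this qHTS viability screen, 2500 human lymphoblastoid cells per well receive compound for 24 hr at 37 C, and luciferase-based ATP luminescence gives the viability signal. Tetraoctylammonium bromide serves as positive control.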

[19] = Cell Viability - LYMP1-002 - Assay at 24 hr (AID 993)
Procedure, shortened: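 Acute toxicity is measured as concentration-dependent loss of cellular ATP in a human lymphoblastoid line (Coriell LYMP1-002) after 24 h treatment in complete medium. ATP is quantified by luciferase luminescence and AC50 derived by Hill modelling.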

Measured: Potency

Estrogen receptor (Homo sapiens), sequence (P03372 whole entry, looked up): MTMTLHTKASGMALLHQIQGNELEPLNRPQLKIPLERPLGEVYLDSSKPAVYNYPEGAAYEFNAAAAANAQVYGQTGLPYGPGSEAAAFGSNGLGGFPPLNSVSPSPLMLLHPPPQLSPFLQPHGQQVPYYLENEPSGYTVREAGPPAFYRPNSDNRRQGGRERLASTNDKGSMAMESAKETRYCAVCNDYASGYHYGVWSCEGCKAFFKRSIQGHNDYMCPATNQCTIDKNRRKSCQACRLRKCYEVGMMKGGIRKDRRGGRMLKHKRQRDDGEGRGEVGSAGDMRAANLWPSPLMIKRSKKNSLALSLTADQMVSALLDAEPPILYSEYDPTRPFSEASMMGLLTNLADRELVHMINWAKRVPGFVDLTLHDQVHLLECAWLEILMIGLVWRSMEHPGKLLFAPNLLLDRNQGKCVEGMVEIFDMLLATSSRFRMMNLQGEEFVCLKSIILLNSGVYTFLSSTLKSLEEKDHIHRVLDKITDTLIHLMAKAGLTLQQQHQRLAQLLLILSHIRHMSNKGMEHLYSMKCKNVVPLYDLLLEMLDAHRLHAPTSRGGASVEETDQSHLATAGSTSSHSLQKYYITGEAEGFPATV

C=Cc1ccccc1C=C
not listed: [18] | [19]
inactive: all other assays above

O=C1OC(=O)c2cc([N+](=O)[O-])ccc21
not listed: [5]
inactive: all other assays above

CC(C)CCOC(=O)/C=C/c1ccccc1
not listed: [6]
inactive: all other assays above

Oc1c(Cl)ccc(Cl)c1Cl
not listed: [5] | [6] | [13]
inactive: all other assays above

ICCc1ccccc1
not listed: [5]
inactive: all other assays above

CCCCCCCCCCCCOCC1CO1 (stereo not drawn)
not listed: [13] | [18]
inactive: all other assays above

O=C(O)c1ccc(Cl)c(Cl)c1
not listed: [18]
inactive: all other assays above

O=[N+]([O-])c1cccc(C(F)(F)F)c1
not listed: [18]
inactive: all other assays above

Nc1cc(Cl)c(N)c(Cl)c1
not listed: [18]
inactive: all other assays above
